AMA1 RON2 block: inhibitors of Plasmodium falciparum AMA1-RON2 interaction | AlphaScreen AMA1-biotinylated RON2 peptide binding | Potency, µM (titrated, usually from 58.2 µM), without a hit: at the top dose activity change, negative = inhibition, most hits filed as inhibitors | hit rate 0.2% among 360,000 | AID 720542;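 note: 0% = vehicle wells and -100% = peptide control; nearly all actives have a fitted effect of over 45% in size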
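AMA1 (3D7) with his tag at 25 nM final met compounds first, then biotinylated RON2 peptide at 25 nM; detection used donor plus acceptor beads, 10 µg/mL apiece, read by AlphaScreen after 30 min at room temperature.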
HCV inh: blocks hepatitis C virus | Huh7.5.1 HCVcc-Cre infection, luciferase reporter, 44 h | Potency, µM (top dose mostly 41.8 µM), inactives show at the highest dose activity change, negative = inhibition, hits mostly inhibitors | hit rate 3.4% among 340,000 | AID 651820
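HCVcc-Cre virus at an moi near 0.5 was added right after compound to cells cultured 4 h from seeding (1,000 cells/well). Luciferase activity was determined 44 h later, 15 min after substrate addition at RT.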
AmpC detergent: inhibitors of E. coli AmpC beta-lactamase with detergent. AID 485294. AmpC hydrolysis of nitrocefin, absorbance 480 nm, 0.01% Triton. hit rate 0.041% among 370,000. P00811. Potency, µM (top dose mostly 114 µM), for inactives: at the top dose activity change, negative = inhibition, actives largely listed as inhibitors;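 note: 0% = no-compound wells and -100% = no-enzyme wells; nearly all actives have a fitted effect of over 25% in size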
Target sequence (P00811 whole entry, looked up): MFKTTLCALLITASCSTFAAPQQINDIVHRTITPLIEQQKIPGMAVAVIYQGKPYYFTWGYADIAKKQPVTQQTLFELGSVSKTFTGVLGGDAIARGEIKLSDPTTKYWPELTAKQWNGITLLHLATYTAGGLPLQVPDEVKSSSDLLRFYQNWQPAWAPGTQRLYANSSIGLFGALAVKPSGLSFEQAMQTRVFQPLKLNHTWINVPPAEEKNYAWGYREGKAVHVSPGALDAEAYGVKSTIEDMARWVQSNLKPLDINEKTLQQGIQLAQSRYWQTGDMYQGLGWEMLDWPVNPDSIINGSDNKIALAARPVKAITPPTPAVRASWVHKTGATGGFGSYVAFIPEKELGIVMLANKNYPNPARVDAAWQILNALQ
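AmpC (5.3 nM in the dispensed reagent) in 20 mM phosphate pH 7.0 with 0.01% (detergent screen) or 0.0001% Triton X-100 was preincubated with compounds for 15 min at room temperature. Nitrocefin was then added from an 800 uM solution, and hydrolysis was followed at 480 nm.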
Pf growth 48h: inhibits P. falciparum growth in the first generation, 48 h | P. falciparum luciferase growth in erythrocytes, 48 h | Potency, µM (series often up to 28.7 µM), inactives show top-dose activity change, negative = inhibition, most hits filed as inhibitors | hit rate 5.9% among 310,000 | AID 504832
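A one-generation exposure of luciferase-tagged malaria parasites in RPMI 1640/Albumax erythrocyte culture, 37 C and 5% CO2. Inhibition is inferred from decreased luminescence after adding detection reagent.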
Pf growth 96h: inhibits malaria parasite growth, 96 h. P. falciparum luciferase reporter growth, 96 h. Potency, µM (doses to about 28.7 µM), for the others: top-dose activity change, negative = inhibition, usual class: inhibitors. hit rate 6.9% among 320,000. AID 504834
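Infected RBCs, 2% Hct / 0.05% parasitemia final; luciferase-reporter P. falciparum; cpd 96 h, 37 C, 5% CO2; luciferase detection reagent; luminescence.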
AmpC no deterg: inhibitors of E. coli AmpC beta-lactamase without detergent. Potency, µM (titrated, usually from 57.1 µM), for the others: at the highest dose activity change, negative = inhibition, actives largely listed as inhibitors. hit rate 0.52% among 330,000. AmpC nitrocefin hydrolysis, absorbance 480 nm, 0.0001% Triton. P00811;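 note: plate controls were no compound for no effect and no enzyme for full effect; nearly all actives have a fitted effect of over 20% in size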
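20 mM phosphate pH 7.0 + 0.01% (detergent screen) or 0.0001% Triton X-100; 5.3 nM AmpC reagent; cpd preinc 15 min RT; nitrocefin (800 uM stock) to start; A480 q20 s × 4 min; Activity was normalised to no-enzyme and no-compound control wells.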
The depositor's hits bear a star; ? = inconclusive; · = not tested or not shown; [ ] = remark or other dose. In the library only some 11% were active in any assay of this set; here they are far more common. Calls come from the whole dose curve; as a rule, active = well fitted curve in the direction sought with a large enough effect; inconclusive = small, poorly fitted or top-dose-only effect, or another doubt; inactive = no such curve, though single readings can be large; an effect the other way counts as inactive or inconclusive. Unless noted, % is set by controls: 0 for no effect and ±100 for the full control effect; potency is the fitted concentration of half-maximal effect.

SMILES | AMA1 RON2 block | HCV inh | AmpC detergent | Pf growth 48h | Pf growth 96h | AmpC no deterg
Cc1cccc(CNC(=O)c2oc3c(c2C)-c2nn(Cc4ccccc4Cl)cc2CC3)c1 | · | · | 23% | · | · | ·
COc1ccc(NC(=O)N2CCN(c3ccc([N+](=O)[O-])cc3)CC2)cc1 | -17% | -7% | 1% | -2% | ? | 42%
CCOC(=O)N1CCN(c2c(NCC3CCN(Cc4cccc(C)c4)CC3)c(=O)c2=O)CC1 | 0% | -25% | ? | 8% | 6.6µM* | 4%
CCCNC(=O)N1[C@H]2CC[C@@H]1C(C(=O)OC)=C(c1ccc(Cl)c(C(F)(F)F)c1)C2 | 22% | -7% | -2% | ? | ? | 108%
Cn1c(Cc2nc3ccccc3n2C)nc2ccccc21 | 40% | 7% | -3% | ? | 30% | -17%
COc1cc(C)c2occ(/C(C)=N\O)c2c1 | -12% | 8.9µM* | ? | 4% | -16% | -14%
CCOCN(C(=O)CCl)c1c(C)cccc1CC | 2% | ? | 8% | 13µM* | ? | -18%
Cn1c(SCC(=O)Nc2ccc3nc(SCC(=O)N4CCCC4)sc3c2)nnc1-c1ccc(N)cc1 | -11% | ? | -10% | · | 1.3µM* | 69%
Cc1cc(N2CCN(C)CC2)nc2ccc(NC(=O)Nc3ccccc3Br)cc12 | · | · | 19% | · | · | ·
CCCCSCCCNC(=O)c1cn(CC)c2ccc(S(=O)(=O)N3CCCCCC3)cc2c1=O | · | · | 6% | · | · | ·
Cc1cccc2c1N(Cc1ccccc1OCCC(C)C)C(=O)C2=O | · | · | 16% | · | · | ·
CC(=O)NC(NC(=S)Nc1ccc(N=Nc2ccccc2)cc1)C(Cl)(Cl)Cl (centres undefined) | -26% | 7.1µM* | 3% | 12µM* | 183% | -30%
CC(=O)[C@H]1CC[C@H]2[C@@H]3C=CC4=CC(=O)CC[C@@]4(C)[C@@H]3CC[C@]12C | 7% | 0.56µM* | -12% | ? | 1% | 24%
O=C(Nc1ccccc1F)C(c1ccccc1)c1ccccc1 | 6% | -9% | · | · | · | ·
C/C(=N\Nc1nncc2ccccc12)c1ccc(C(C)(C)C)cc1 | 13% | 2.5µM* | 5% | 10% | ? | -17%
CC(C)(C)c1cc(C(=O)NNc2cc(C(F)(F)F)ccc2Cl)n(Cc2ccccc2)n1 | -18% | ? | 14% | 13µM* | 12µM* | -47%
CCOC(=O)N1CCN(c2c(NCCCN3CCCCCC3)c(=O)c2=O)CC1 | -4% | 8% | ? | · | 10µM* | 35%
CCCCCCNC(=O)N[C@@H](Cc1ccc(O)cc1)C(=O)NCCC[C@H]1CN2C(=NC[C@H]2C)N1CC1CCC1 | -3% | 1%[8.37 µM] | 1% | 9.3µM* | 3.3µM* | 96%
CCC(=O)N1N=C2C3CCN(CC3)C2C1c1ccccc1 (centres undefined) | -2% | 3% | -4% | 8% | -2% | -11%
CC(C)(C)C1CCC(=O)N(CCSc2ccccc2)CC1 (centres undefined) | 20% | 3.5µM* | -19% | 260% | 8% | 34%
O=C(O)c1ccccc1NC(=O)C(c1ccccc1)c1ccccc1 | 9% | 4% | · | · | · | ·
Fc1cccc(-c2cc3nc4c(c(N5CCOCC5)n3n2)CCCC4)c1 | 0% | 3.5µM* | -7% | 8.3µM* | ? | -4%
O=C(C(Cl)Cl)N1c2ccccc2OCC1c1ccccc1 (centres undefined) | 4% | 13µM* | 0% | ? | ? | -25%
COc1cccc(NC(=O)c2cc(=O)c3ccccc3o2)c1 | 2% | 12% | -8% | 66% | 76% | -20%
CCCCN(CCCC)CCNC(=O)c1cn(C)c2ccc(S(=O)(=O)N3CCCC3)cc2c1=O | 8% | 5% | 0% | -19% | 12µM* | 1%
SMILES | AMA1 RON2 block | HCV inh | AmpC detergent | Pf growth 48h | Pf growth 96h | AmpC no deterg
COc1cc(C2C(C#N)=C(N)N(c3cccnc3)C3=C2C(=O)CC(C)(C)C3)ccc1O (centres undefined) | 3% | 3% | ? | · | ? | -5%
Cc1cccc(CSc2ccc3nnc(-c4ccccn4)n3n2)c1 | -4% | 6% | 10% | 3.7µM* | ? | 34%
O=C(N/N=C/c1cc([N+](=O)[O-])ccc1O)c1ccc(COc2ccc3c(c2)CCC3)o1 | 91% | -27% | -13% | ? | 9.3µM* | ?
CCn1nc2cc(C(=O)NCc3cc(C(F)(F)F)cc(C(F)(F)F)c3)ccc2c1OC | -6% | ? | 0% | 39% | ? | 55%
Oc1c(Cl)cc(Cl)cc1C(C#Cc1ccccc1)N1CCOCC1 (centres undefined) | -4% | 28% | 1% | ? | -4% | 0.32µM*
COc1ccc(NC(=O)CN(C)C(=O)CSC(c2ccccc2)c2ccccc2)cc1 | 0% | 13µM* | -2% | ? | ? | -1%
COC(=O)CCn1[nH]c(=O)c2ccccc2c1=O | -5% | 34% | 0% | 0% | 9.3µM* | -9%
COc1cc(OC)c(OC)cc1CCC(C)NC(=O)Cc1ccccc1 (centres undefined) | 2% | ? | 0% | -27%[0.00184 µM] | -9% | 25%
CC1C(=O)C(C)C(c2ccc(Cl)cc2)NC1c1ccc(Cl)cc1 (centres undefined) | 26% | -25% | · | · | · | ·
CC(=O)c1ccc(N2CCN(C(=O)Nc3ccc(F)cc3)CC2)cc1 | · | · | -3% | -24% | -13% | -2%
COc1ccc(S(=O)(=O)N2CCCCCC2)cc1C(=O)N(C)Cc1ccc(F)cc1 | -14% | -18% | ? | ? | -7% | 59%
Cc1cccc(NS(=O)(=O)c2cc(OCC(N)=O)c(C)cc2Cl)c1 | 18% | -16% | -1% | -12% | -16% | -32%
CN1CCN(CC(=O)Nc2ccccc2C(F)(F)F)CC1 | ? | 8% | -15% | 5% | ? | -4%
CCC(C)C(=O)OC1CCC=C2C=CC(C)C(CCC3CC(O)CC(=O)O3)[C@@H]21 (some centres undefined) | · | · | · | -2% | 1% | ·
O=C(Cn1ncc2c3ccccc3n(Cc3cccc(Cl)c3)c2c1=O)NCCC1=CCCCC1 | · | · | 19% | · | · | ·
O=C(Cn1nc2c(cc1=O)CCCC2)Nc1ccccc1C(F)(F)F | · | · | -2% | · | · | ·
CCCCOC(=O)c1ccc(NC(=O)c2cc3c(=O)n4cccc(C)c4nc3s2)cc1 | · | · | 14% | · | · | ·
O=C(NC1CC(=O)N(c2ccc(Cl)cc2)C1)C1CCCCC1 (centres undefined) | · | · | 1% | · | · | ·
COc1cc(CNc2ccc3[nH]c(=O)[nH]c3c2)cc(Cl)c1OCc1ccccc1F | · | · | 21% | · | · | ·
COC(=O)CCCC1=CC2=CC(=O)C(C)(OC(=O)c3cccs3)C(=O)C2=CN1CCCCO (centres undefined) | -8% | 19% | 4% | ? | 13µM* | 95%
Cc1ccc(C[n+]2cccc(-c3ccccc3)c2)c(C)c1 | -7% | ? | 6% | 0.93µM* | 0.33µM* | -4%
CN(c1ccccc1)S(=O)(=O)c1cccc(NC(=O)CSc2nccc(=O)[nH]2)c1 | -11% | 5% | · | · | · | -38%
Cc1cc(SCc2cc(=O)[nH]c3ccccc23)nc2ccccc12 | -10% | -5% | 3% | 1.5µM* | ? | ?
Cc1ccc(-n2nc3c(=O)n(CCCC(=O)NCc4ccccc4Cl)nc(C)c3c2C)cc1 | -8% | 5% | -3% | ? | 2.6µM* | 85%
Cc1ccc(NS(=O)(=O)c2cc(OCC(N)=O)c(C)cc2Cl)cc1C | -24% | ? | 3% | 12µM* | ? | -29%

Screens (PubChem BioAssay)
